Screening results as filed in PubChem BioAssay.
Hits are enriched below; roughly 3.3% of the tested compounds scored in any of these assays.
Jurkat NFkB inh – inhibitors of the PMA/ionomycin-induced NF-kB reporter in Jurkat cells; AID 435003; 0.53% of 330,000 active; PMA/ionomycin-induced NF-kB luciferase reporter, luminescence; inhibition, % at 4 µM; in the data active = inhibition above about 50%
Gli-Sufu block – antagonists of Gli-Sufu signaling; Sufu-KO-LIGHT fibroblasts, Gli luciferase reporter luminescence; inhibition, % at 5 µM; 0.74% of 340,000 active; AID 588413;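 active = inhibition above about 55%, limit read from the data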;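 also: 0% = DMSO-treated cells and 100% = wells with medium but no cells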
SMARCA2 activ – increases SMARCA2 function in MMTV reporter cells | MG213 cells, MMTV-luciferase reporter, dexamethasone, overnight | activation, % at 9.1 µM | 1% of 370,000 active; in the data active = activation above about 7.8%;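 also: 0% = vehicle wells and 100% = reference activator wells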
697 NFkB inh – inhibitors of the PMA/ionomycin-induced NF-kB reporter in 697 B cells | 697 B-cell NF-kB luciferase reporter, 16 h | inhibition, % at 4 µM | 0.33% of 330,000 active | AID 435022; in the data active = inhibition above about 35%
esBAF inh – inhibitors of esBAF chromatin remodeling in mouse ES cells; reporter increase, % at 12.5 µM; 2% of 350,000 active; Bmi1-luciferase knock-in reporter, 24 h; 100% = twice the neutral-well signal; AID 602393; in the data active = activation above about 40%; inconclusive = no clear call, values can overlap the other calls;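 also: 0% = median of the plate's neutral control wells and 100% = double that signal; a rise in the Bmi1 reporter signal indicates esBAF inhibition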
Jurkat NFkB conf – inhibitors of the PMA/ionomycin-induced NF-kB reporter in Jurkat cells, retest. shares compounds with Jurkat NFkB inh. Jurkat NF-kB luciferase, 16 h. inhibition, % at 4 µM. 27% of 2,700 active. AID 435020;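 active = inhibition reaching about 45% at 4 µM in either replicate, limit read from the data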;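 also: plate controls were PMA/ionomycin stimulated DMSO wells for no effect and unstimulated DMSO wells for full effect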
* marks the source's active call; other numbers are inactive results; ? = inconclusive; nt = no result shown.

SMILES | Jurkat NFkB inh | Gli-Sufu block | SMARCA2 activ | 697 NFkB inh | esBAF inh | Jurkat NFkB conf
COc1ccc(CNC(=O)C2CCCN(S(=O)(=O)c3ccc4c(c3)C(C)(C)C(=O)N4C)C2)cc1 (stereo not given) | -9 | 0 | -1 | -14 | 0 | nt
CC(C)C1COC(c2cccc3ccccc23)=N1 (stereo not given) | -159 | -40 | 5 | -193 | 55* | -40
Cc1ccc2oc(/N=C(\N)NC(=O)C(C)(C)C)nc2c1 | 60* | 75* | -14 | -44 | nt | 87*
Cc1ccc(O)c(N=Nc2nccs2)c1 | 59* | 17 | 0 | -82 | -13 | 79*
CCCNC(=O)N1[C@@H]2CN(C(=O)C3CCOCC3)c3ccccc3[C@@H]2[C@@H]1CO | nt | nt | nt | nt | -4 | nt
COc1cc(-c2noc(C)c2/C=C/c2ccc(N)cc2)cc(OC)c1OC | 58* | 38 | 3 | -149 | -15 | 8
CC=Cc1ccc2n(c1=O)C[C@H]1[C@H](CO)[C@@H](C(=O)N3CCc4ccccc4C3)[C@@H]2N1CC (mixture of isomers) | nt | nt | nt | nt | 0 | nt
O=c1[nH]c(CN2CCN(c3ccc(O)cc3)CC2)nc2scc(-c3ccc(Cl)cc3)c12 | 60* | 5 | -6 | -47 | nt | 20
COC(=O)c1cc(Cl)c(NC(=O)/C=C/c2ccc(OC)cc2)cc1OC | 51* | -5 | -5 | -43 | nt | 20
COc1cc(C2C3=C(Nc4ncnn42)c2ccccc2CC3)cc(OC)c1OC (stereo not given) | 75* | 36 | 1 | 4 | -1 | 61*
COCCNC(=S)N/N=C/c1ccccc1C(=O)O | 10 | 1 | 7 | 14 | -6 | nt
C[C@H]1CCCCO[C@H](CN(C)C(=O)CCC(F)(F)F)[C@@H](C)CN([C@@H](C)CO)C(=O)c2cc(NS(=O)(=O)c3cccs3)ccc2O1 | nt | nt | nt | nt | -3 | nt
Cc1ccc(N/N=C(\C#N)C(=O)c2ccsc2)cc1 | 0 | 5 | 0 | -32 | nt | nt
COc1ccc(C(O)c2ncc(-c3ccc4ccccc4c3)[nH]2)cc1 (stereo not given) | nt | nt | 6 | nt | 14 | nt
C[C@H](CO)N1C[C@H](C)[C@@H](CN(C)C(=O)Nc2ccc(F)cc2)OCCCC[C@H](C)Oc2ccc(NS(=O)(=O)c3cccs3)cc2C1=O | nt | nt | nt | nt | 2 | nt
COc1ccc(OC)c(-c2cc(C(=O)Nc3cc(C)n(Cc4ccc(Cl)cc4)n3)no2)c1 | 12 | nt | 1 | -28 | -1 | nt
O=C(C[C@@H]1CC[C@@H](NS(=O)(=O)c2ccc(F)cc2)[C@@H](CO)O1)NCc1ccncn1 | nt | nt | nt | nt | 7 | nt
COc1cccc(/C=N/Nc2ncnc3scc(-c4ccccc4)c23)c1O | 73* | 88* | 0 | -20 | nt | 57*
COc1ccc(/C=N/NC(=O)c2[nH]c3ccc(Br)cc3c2-c2ccccc2)c(C(=O)O)c1OC | 12 | 1 | -2 | 18 | 5 | nt
COc1ccc(S(=O)(=O)N(C)C[C@H]2Oc3c(NC(=O)C4CCCCC4)cccc3C(=O)N([C@@H](C)CO)C[C@@H]2C)cc1 | nt | nt | nt | nt | 5 | nt
Cc1c(C(=O)O)oc2c(F)cccc12 | 8 | 3 | 3 | 16 | nt | nt
COc1ccc(OCC(O)CNC(C)c2ccccc2)cc1 (stereo not given) | -34 | 6 | -4 | -1 | -3 | nt
CCCNC(=O)c1ccc(N2CCC3(CC2)CC(c2ccccc2)=NO3)c(NC(=O)c2ccccc2)c1 | 18 | 18 | 1 | 22 | 1 | nt
COc1cc(C(=O)N2CCN(c3cc(Cl)ccc3Cl)CC2)cc(OC)c1OC | 60* | 24 | -4 | -82 | -6 | 50*
CCn1c(SCC(=O)N/N=C/c2ccc(C)s2)nc2ccccc21 | 53* | -9 | 1 | -46 | nt | 22
SMILES | Jurkat NFkB inh | Gli-Sufu block | SMARCA2 activ | 697 NFkB inh | esBAF inh | Jurkat NFkB conf
Cc1cc(C)c(C)c(OC(=O)c2sc(Cl)nc2C)c1 | 72* | 3 | 7 | -15 | nt | 38
COc1ccc(NC(=O)c2nc(S(=O)(=O)Cc3cccc(C)c3)ncc2Cl)c(OC)c1 | 54* | 1 | 5 | -243 | -1 | 0
COc1ccc(C(=O)Nc2ccc3oc(-c4cccc(F)c4)nc3c2)cc1OC | -2 | 4 | -1 | -7 | -2 | nt
Cc1ccc(-c2cc(C(=O)N3CCCCCC3)no2)cc1 | -182 | -67 | 2 | -229 | -5 | -115
C/C(=N\NC(=O)c1cccc(Cl)c1)c1cccc(NC(=O)c2ccco2)c1 | -8 | 7 | 6 | 16 | nt | nt
COc1ccc(OCC(=O)Nc2ccc3c(c2)nc(CCN2CCN(c4ccccn4)CC2)n3C)cc1 | nt | nt | -6 | nt | -5 | nt
C=CCOC(=O)c1[nH]c2c(c1C)C(=O)CC(c1ccco1)C2 (stereo not given) | 74* | 54 | nt | -15 | nt | 50*
